Read-out in experiment [1]: alkyl and aryl transferase (GSTA2), GSTA2 (gene 2939)
Briefly: CLD_GSTA2_24hr: CellzDirect (CLD) Gene Expression Assay for alkyl and aryl transferase (GSTA2) at 24 hours (AID 2283693). In short, it runs like this: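 Primary human hepatocytes (two donor preparations) dosed daily for two days with chemicals at multiple concentrations (vehicle 0.2% DMSO); GSTA2 mRNA at 24 h measured by qNPA chemiluminescence, gain-of-signal versus DMSO.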

Read-out in experiment [2]: glucuronosyltransferase (UGT1A1), UGT1A1 (gene 54658)
Briefly: CLD_UGT1A1_24hr: CellzDirect (CLD) Gene Expression Assay for glucuronosyltransferase (UGT1A1) at 24 hours (AID 2283696). In short, it runs like this:
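Primary human hepatocytes from two donor preparations were dosed (0.2% DMSO vehicle) and harvested at 24 h; UGT1A1 mRNA induction was quantified by chemiluminescent qNPA, fitted as gain relative to DMSO.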

Read-out in experiment [3]: Cytochrome P450 2C9 (Homo sapiens) (UniProt P11712)
Briefly: CLD_CYP2C9_48hr: CellzDirect (CLD) Gene Expression Assay for xenobiotic metabolism (CYP2C9) at 48 hours (AID 2283701; active means hit-call score of the fitted dose curve at least 0.9, where 1 is the maximum; inactive means score below 0.9). In short, it runs like this: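 Primary human hepatocytes (two donor preparations) dosed daily for two days with test chemicals, 0.2% DMSO vehicle; harvested at 48 h. mRNA induction quantified by qNPA chemiluminescence, fitted for gain of signal against DMSO baseline; cytotoxicity annotated from phase-contrast morphology.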

Read-out in experiment [4]: Broad substrate specificity ATP-binding cassette transporter ABCG2 (Homo sapiens) (UniProt Q9UNQ0)
Kind of experiment: CLD_ABCG2_48hr: CellzDirect (CLD) Gene Expression Assay for ABC Transporter (ABCG2) at 48 hours (AID 2283704). In short, it runs like this:
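Primary human hepatocytes from two donors, dosed daily for 2 days, 0.2% DMSO vehicle, several concentrations. ABCG2 mRNA at 48 h by qNPA chemiluminescence, gain fitted versus DMSO; cytotoxicity flagged by morphology.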

Read-out in experiment [5]: xenobiotic metabolism (CYP1A1), CYP1A1 (gene 1543)
Briefly: CLD_CYP1A1_48hr: CellzDirect (CLD) Gene Expression Assay for xenobiotic metabolism (CYP1A1) at 48 hours (AID 2283705). Summed up:
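Primary human hepatocytes from two donors dosed daily for two days at multiple concentrations, 0.2% DMSO vehicle; CYP1A1 mRNA induction at 48 h by qNPA chemiluminescence. Cytotoxicity noted by phase-contrast morphology.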

Read-out in experiment [6]: glucuronosyltransferase (UGT1A1), UGT1A1 (gene 54658)
Briefly: CLD_UGT1A1_48hr: CellzDirect (CLD) Gene Expression Assay for glucuronosyltransferase (UGT1A1) at 48 hours (AID 2283709).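 Further: actives increase expression relative to DMSO so potency refers to induction.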 Summed up:
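Human primary hepatocytes dosed daily for two days (0.2% DMSO vehicle), harvested at 48 h. UGT1A1 mRNA induction measured by quantitative nuclease protection assay with chemiluminescence; gain of signal versus DMSO; cytotoxicity flagged from morphology.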

Read-out in experiment [7]: sulfotransferase (SULT2A), SULT2A1 (gene 6822)
Briefly: CLD_SULT2A_48hr: CellzDirect (CLD) Gene Expression Assay for sulfotransferase (SULT2A) at 48 hours (AID 2283710).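 Further: hits raise SULT2A1 transcript above the 0.2% DMSO vehicle baseline.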 Summed up:
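Primary human hepatocytes (two donor preparations) dosed daily for two days with chemicals at multiple concentrations, vehicle 0.2% DMSO; SULT2A1 mRNA induction at 48 h by quantitative nuclease protection assay, chemiluminescent read-out, fitted for gain of signal versus DMSO.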

A short description of experiment [8]: Tanguay_ZF_120hpf_ActivityScore_legacy: (Legacy) Oregon State University Tanguay Lab 120 Hour Post-fertilization zebrafish Assay Score for Activity (AID 2283742).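 On AC50: dechorionated Tropical 5D wild-type zebrafish embryos held singly per well; static exposure from 6 hpf until 120 hpf at 28 °C.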 In short, it runs like this: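 Dechorionated Tropical 5D embryos, one per well from 6 hpf, statically exposed to 120 hpf at 28 °C in 0.64% DMSO. Mortality and malformations scored binary by brightfield microscopy; activity score combines 18 endpoints, fitted positively versus DMSO.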

Read-out in experiment [9]: sulfotransferase (SULT2A), SULT2A1 (gene 6822)
Kind of experiment: CLD_SULT2A_24hr: CellzDirect (CLD) Gene Expression Assay for sulfotransferase (SULT2A) at 24 hours (AID 2283694). Summed up: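 Primary human hepatocytes from two donor preparations were dosed daily with fresh solutions, vehicle 0.2% DMSO. At 24 h, lysates went to quantitative nuclease protection (qNPA) with S1 digestion and chemiluminescent readout. Cytotoxicity was annotated from phase-contrast morphology.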

Read-out in experiment [10]: ABC Transporter (ABCB1), ABCB1 (gene 5243)
Kind of experiment: CLD_ABCB1_48hr: CellzDirect (CLD) Gene Expression Assay for ABC Transporter (ABCB1) at 48 hours (AID 2283695). In short, it runs like this: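 Primary human hepatocytes from two donor preparations dosed daily on two consecutive days with 0.2% DMSO vehicle. Harvest at 48 h. ABCB1 mRNA quantified by qNPA with chemiluminescence and fitted for gain of signal versus DMSO.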

Read-out in experiment [11]: xenobiotic metabolism (CYP1A2), CYP1A2 (gene 1544)
Briefly: CLD_CYP1A2_48hr: CellzDirect (CLD) Gene Expression Assay for xenobiotic metabolism (CYP1A2) at 48 hours (AID 2283703). Summed up:
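Primary human hepatocytes from two donor preparations were dosed daily for two days at multiple concentrations in 0.2% DMSO vehicle. CYP1A2 mRNA was measured at 48 hours by chemiluminescent quantitative nuclease protection assay, with gain of signal fitted versus DMSO and cytotoxicity annotated from morphology.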

Experiment [12] is described as follows: STM_H9_OrnithineISnorm_perc: Stemina devTOX quickPredict H9 human embryonic stem cell (hESC)-based Assay for Ornithine (ORN) Metabolite Biomarker, Normalized (AID 2283712; active means hit-call score of the fitted dose curve at least 0.9, where 1 is the maximum; inactive means score below 0.9;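 further: ornithine released into spent medium during last day measured by mass spectrometry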). In short, it runs like this:
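Undifferentiated H9 hESCs exposed 72 h with daily media and compound renewal; final 24-h conditioned medium analysed by UPLC-HRMS. Ornithine peak area normalised to spiked C13 standard and to median 0.1% DMSO control; viability by CellTiter-Fluor.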

The nature of experiment [13]: STM_H9_CystineISnorm_perc: Stemina devTOX quickPredict H9 human embryonic stem cell (hESC)-based Assay for Cystine (CYSS) Metabolite Biomarker, Normalized (AID 2283713; active means hit-call score of the fitted dose curve at least 0.9, where 1 is the maximum; inactive means score below 0.9). In short, it runs like this:
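Undifferentiated H9 hESCs exposed 72 h, compound and media replaced every 24 h; final 24-h media analysed by UPLC-HRMS. Cystine normalized to C13 spike-in standard and median 0.1% DMSO control.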

Experiment [14] in a line: STM_H9_OrnCyssISnorm_ratio: Stemina devTOX quickPredict H9 human embryonic stem cell (hESC)-based Assay for Ornithine (ORN):Cystine (CYSS) Ratio (AID 2283714). In short, it runs like this:
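Undifferentiated H9 hESCs exposed 72 h, media and compound replaced every 24 h; final 24-h conditioned media deproteinized and analysed by UPLC-HRMS against C13 spike-ins. Value is the internal-standard-normalized ORN/CYSS ratio versus 0.1% DMSO.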

Experiment [15] in a line: CEETOX_H295R_MTT_cell_viability: Viability Assessment in the CeeTox HT-H295R MTT Assay (AID 2283718; active means hit-call score of the fitted dose curve at least 0.9, where 1 is the maximum; inactive means score below 0.9). In short, it runs like this:
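Human H295R adrenal cells, prestimulated 48 h with 10 uM forskolin, were exposed 48 h to chemicals in 0.1% DMSO. Viability was measured in the same wells by MTT (0.5 mg/ml, 4 h, 37 C), absorbance 570/650 nm, as percent of controls.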

Read-out in experiment [16]: Cytochrome P450 3A4 (Homo sapiens) (UniProt P08684)
Kind of experiment: CLD_CYP3A4_24hr: CellzDirect (CLD) Gene Expression Assay for xenobiotic metabolism (CYP3A4) at 24 hours (AID 2283689). In short, it runs like this:
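Primary human hepatocytes from two donors dosed daily with fresh compound for two days, 0.2% DMSO vehicle. CYP3A4 mRNA at 24 hr by qNPA chemiluminescence; gain-of-signal fit versus DMSO, cytotoxicity flagged by morphology.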

Read-out in experiment [17]: organic anion transporter (SLCO1B1), SLCO1B1 (gene 10599)
Briefly: CLD_SLCO1B1_48hr: CellzDirect (CLD) Gene Expression Assay for organic anion transporter (SLCO1B1) at 48 hours (AID 2283707). Summed up:
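Primary human hepatocytes from two donor preparations dosed daily for two days with multiple concentrations, 0.2% DMSO vehicle. SLCO1B1 mRNA at 48 h by quantitative nuclease protection assay, chemiluminescence; gain-of-signal fitted versus DMSO.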

Records with an inconclusive call do not appear. Activity calls are given as the source filed them. How the source made its calls, unless noted: active means hit-call score of the fitted dose curve at least 0.9, where 1 is the maximum; inconclusive means response in the unintended direction; inactive means score below 0.9.

Broadly, the AC50 is the concentration at which the activity in the assay is half-maximal.

Broad substrate specificity ATP-binding cassette transporter ABCG2 (Homo sapiens), sequence (Q9UNQ0 whole entry, looked up): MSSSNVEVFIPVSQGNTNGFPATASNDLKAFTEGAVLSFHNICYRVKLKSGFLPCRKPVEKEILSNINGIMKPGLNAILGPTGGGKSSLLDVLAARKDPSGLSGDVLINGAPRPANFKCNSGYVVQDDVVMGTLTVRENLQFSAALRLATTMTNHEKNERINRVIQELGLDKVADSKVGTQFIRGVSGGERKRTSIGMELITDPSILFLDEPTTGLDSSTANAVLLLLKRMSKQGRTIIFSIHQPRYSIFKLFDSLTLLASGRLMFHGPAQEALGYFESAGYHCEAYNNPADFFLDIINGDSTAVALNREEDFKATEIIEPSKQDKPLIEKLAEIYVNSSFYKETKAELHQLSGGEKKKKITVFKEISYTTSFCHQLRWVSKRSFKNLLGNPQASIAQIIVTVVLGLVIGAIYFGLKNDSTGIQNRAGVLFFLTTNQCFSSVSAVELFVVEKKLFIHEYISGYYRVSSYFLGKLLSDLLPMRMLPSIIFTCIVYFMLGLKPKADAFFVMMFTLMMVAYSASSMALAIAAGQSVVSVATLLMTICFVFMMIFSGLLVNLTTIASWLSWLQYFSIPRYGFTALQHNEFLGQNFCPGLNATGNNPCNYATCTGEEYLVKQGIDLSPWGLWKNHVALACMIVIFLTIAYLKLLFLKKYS
Cytochrome P450 3A4 (Homo sapiens), sequence (P08684 whole entry, looked up): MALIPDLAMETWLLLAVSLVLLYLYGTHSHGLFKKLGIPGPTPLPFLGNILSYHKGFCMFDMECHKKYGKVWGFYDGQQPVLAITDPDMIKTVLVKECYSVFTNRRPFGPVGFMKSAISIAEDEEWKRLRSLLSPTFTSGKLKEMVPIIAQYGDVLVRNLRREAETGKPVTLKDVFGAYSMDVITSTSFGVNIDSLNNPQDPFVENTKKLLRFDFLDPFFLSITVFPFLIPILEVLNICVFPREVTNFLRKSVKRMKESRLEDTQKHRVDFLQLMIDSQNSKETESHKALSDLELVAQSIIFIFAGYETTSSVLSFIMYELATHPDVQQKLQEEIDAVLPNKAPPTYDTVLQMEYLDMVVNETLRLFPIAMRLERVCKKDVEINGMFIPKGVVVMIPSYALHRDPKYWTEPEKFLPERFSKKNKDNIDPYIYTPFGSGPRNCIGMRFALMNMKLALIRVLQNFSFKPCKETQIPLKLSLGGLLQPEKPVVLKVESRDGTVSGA

With `CN1CSC(=S)N(C)C1`, the outcome in [1], in [2], in experiment [3], in experiment [4], in experiment [5] and in experiment [6] was inactive. Further, the compound was called inactive in experiment [7]. In addition, in [8], the AC50 was 0.0296 µM (active).
Regarding `[2H]C1([2H])[n+]2ccccc2-c2cccc[n+]2C1([2H])[2H]`, the result in [1] and in experiment [4] was inactive. Besides, the AC50 in experiment [5] is 20 µM (active).
For the compound `C#CCN1C(=O)COc2cc(F)c(N3C(=O)C4=C(CCCC4)C3=O)cc21`, the outcome in [1], in experiment [9], in [10], in experiment [2], in experiment [3] and in [11] was inactive. Also, the outcome in [4], in experiment [5], in experiment [6], in experiment [15] and in [8] was inactive. Also, the AC50 is 3.49 µM (active) in experiment [7], 84.1 µM (active) in [12], 79.6 µM (active) in experiment [13] and 93 µM (active) in [14].
On to `CCc1ccc(C(=O)NN(C(=O)c2cc(C)cc(C)c2)C(C)(C)C)cc1`, for which the AC50 in experiment [16] is 3.67 µM (active); in experiment [2] it was 4.06 µM (active); in experiment [6], 3.53 µM (active). For the same compound, the compound was classed as inactive in experiment [9], in experiment [10], in experiment [3], in [5], in [17] and in experiment [7]. The call in experiment [15] and in experiment [8] was inactive.
For `COP(=S)(OC)Oc1ccc(SC)c(C)c1`, the compound was called inactive in [16], in [2], in experiment [6] and in [15]. Besides, in experiment [5], the AC50 was 33.4 µM (active).
With `CC1(C)C(C=C(Cl)Cl)C1C(=O)OC(C#N)c1ccc(F)c(Oc2ccccc2)c1` (centres undefined), the compound was called inactive in experiment [16], in experiment [2], in experiment [3], in experiment [5], in [6] and in experiment [7]. The result in [12], in [13], in [15] and in experiment [8] was inactive.
Turning to `O=C(O)COc1ccc(Cl)cc1Cl`, the result in experiment [1], in [10], in [2], in [4], in experiment [5] and in experiment [17] was inactive. In addition, the compound was classed as inactive in experiment [6], in experiment [15] and in experiment [8].
For the compound `N#CN`, the compound was classed as inactive in experiment [1], in experiment [9], in [10], in [3], in experiment [4] and in [5]. The result in [6] and in [8] was inactive.

The values are drawn from PubChem BioAssay (EPA / NIEHS).
